Tests used:
Assay in all cases: PBM binding z-score (relative to random genomic background probes); higher = stronger binding; sequences stand for … in GC…GCGATTGACAGCGTAGAATGAAGG
[1] = test system: FXR:RXRa (NR concentration 270 nM, RXRa partner concentration 90 nM)
Method in brief: (§1)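 The probes on custom Agilent 4×180K protein-binding microarrays were double-stranded, with 34-nt variable regions bearing direct-repeat seeds, single-nucleotide variants, half-site ablations and random human genomic background sequences. Incubation lasted 1 h with ligand-free nuclear receptor dimers in PBS pH 7.4, 2% milk, 0.02% Triton X-100, 1 mM DTT, 0.2 mg/mL BSA and 0.4 mg/ml salmon testes DNA. Antibodies against each partner (one per run) detected bound dimers, and fluorescence scans were regression-normalized. Binding z-scores take the random background probes as reference.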

[2] = test system: LXRa:RXRa (NR concentration 270 nM, RXRa partner concentration 90 nM)
Method in brief: as §1

[3] = test system: LXRa homodimer (NR concentration 270 nM)
Method in brief: as §1

[4] = test system: LXRb:RXRa (NR concentration 270 nM, RXRa partner concentration 90 nM)
Method in brief: as §1

[5] = test system: LXRb homodimer (NR concentration 270 nM)
Method in brief: as §1

[6] = test system: PPARa:RXRa (NR concentration 270 nM, RXRa partner concentration 90 nM)
Method in brief: as §1

[7] = test system: PPARg:RXRa (NR concentration 180 nM, RXRa partner concentration 90 nM)
Method in brief: as §1

[8] = test system: PPARg:RXRa 270nM:90nM, anti-RXR (NR concentration 270 nM, RXRa partner concentration 90 nM)
Method in brief: as §1

[9] = test system: PPARg:RXRa 30nM:10nM, anti-RXR (NR concentration 30 nM, RXRa partner concentration 10 nM)
Method in brief: as §1

[10] = test system: PPARg:RXRa 90nM:30nM, anti-RXR (NR concentration 90 nM, RXRa partner concentration 30 nM)
Method in brief: as §1

Sequence	PBM binding z-score [1]	PBM binding z-score [2]	PBM binding z-score [3]	PBM binding z-score [4]	PBM binding z-score [5]	PBM binding z-score [6]	PBM binding z-score [7]	PBM binding z-score [8]	PBM binding z-score [9]	PBM binding z-score [10]
GCTGGTAGGTCAGGTTGGTCAGCTAACGGGTACG	1.28	1.03	0.172	0.929	-0.0209	2.05	1.44	1.88	0.102	1.02
AGAATGAGGTTATTAAGATCAGGGCATTGCGGTC	1.9	1.95	0.705	1.39	-0.0987	2.66	1.67	2.33	1	1.39
ACTAGCAGGCCAAGGGTCACTCTAGATTAGTCCG	1.88	3.2	0.239	2.54	-0.423	4.44	7.53	7.29	6.21	7.97
CCTACTGGGCCACGAAAAGTCATTGATTCAGTGA	-0.198	-0.0823	-0.286	-0.375	-0.772	0.98	1.63	1.67	0.153	0.689
CTCGCAAGGTCGTGCTCAGGTGAGTATACCAAAC	2.12	1.71	-0.122	1.37	-0.498	2.81	0.423	1.04	-0.426	0.224
TAGCCTAGGTCAGATCGGGCAAGTATACGCTATA	1.87	1.1	-0.305	0.779	-0.322	1.74	0.654	0.623	-0.284	0.343
TCATATAGGTAAATGCTAAGTGAAAGTCCGATCT	1.1	0.928	0.284	0.773	-0.0273	1.17	0.762	2.04	3.9	2.9
TCAGACAGGTGAAGGTACCTCAGGTACGCAGTCG	0.559	0.611	-0.182	0.0572	-0.29	1.13	0.642	1.8	3.41	2.54
TCGAGTAGGTTAGGGGCATACAGAATGGCGTCGA	0.679	0.555	-0.335	0.825	-0.198	1.39	1.04	1.65	1.4	1.6
TTACCAAGATGAAGGTCGTTGATCCCTCTGTAGA	1.47	1.91	-0.0555	1.48	-0.663	1.33	0.406	1.7	1.5	1.72
ACAGTCAGGTGATGAAGGTAACTCAGGCTATCAT	0.11	-0.185	-0.351	-0.331	-0.338	0.116	0.349	-0.0826	0.0143	-0.0221
TCTGCTAGGTAAACGATGGTCAGCTAATCTGCTA	-0.588	-0.334	-0.988	-0.606	-1.07	-0.0928	-0.293	0.636	1.68	1.22
TCTATTAGTTGATTAGGGCATCCGAAACAGCGGA	0.685	0.731	0.192	0.397	0.553	0.769	0.185	1.91	3.47	2.78
ACTATTAGTTGACTTAGGACAACCGATACGACGC	0.502	0.291	0.606	0.299	0.989	0.0286	1.11	0.164	0.448	0.273
TCATATAGGTAATACAGGTGAAAGGCGGCATCTA	1.01	1.22	0.706	0.93	0.000841	2.25	2.3	3.69	4.62	4.1
AGAACGAGGGCATTGAGTTGATAGCACGGGTGGC	0.832	0.491	-0.273	0.0744	-0.545	1.26	1.02	0.78	-0.308	6.55e-05
CATATTAGTTGACCATAAGGGCAACCGAAGCTCG	1.05	0.784	0.591	0.601	0.928	0.55	0.779	0.866	0.713	0.78
CAAACTAGGTCAGAACAGGACAGTGAAGGATGAT	1.81	1.26	0.299	0.616	0.235	3.34	5.81	4.56	2.45	3.64
AGAATGAGGTTACCAAAGATCAGAGAAACGCTTG	2.03	6.18	0.173	3.6	-0.0648	3.32	2.75	2.19	0.774	1.78
TCTAGCAGGCCACAGGGTCACTCAAGAGGTACGG	1.75	1.69	-0.338	1.82	-1.09	3.23	2.19	3.02	2.18	2.65
AGTCAAAGTTCATCTAGGTAACCTAAGATATGCT	6.25	6.2	6.02	4.02	2	4.99	6.33	6.35	3.52	5.54
GGAACGATGGCATTCGAGTTGATAGCATGGCGAT	-0.471	-0.604	-0.706	-0.979	-1.12	-0.689	0.643	-0.465	-0.325	-0.434

Sequence	PBM binding z-score [1]	PBM binding z-score [2]	PBM binding z-score [3]	PBM binding z-score [4]	PBM binding z-score [5]	PBM binding z-score [6]	PBM binding z-score [7]	PBM binding z-score [8]	PBM binding z-score [9]	PBM binding z-score [10]
ACTAGCAGGCCAAGGGTCACTTAAGATTAGTCCG	2.62	2.89	0.394	3	-0.323	4.28	8.13	7.44	5.78	8.65
GCTGTTAGGTCAGGTTGGTCAGCTAACGGGTACG	1.95	1.14	-0.132	1.04	0.0917	1.79	0.166	1	-0.41	0.138
CCTGCAAGGTCAATGGTCAGCTAAAGCAGCTCGC	6.55	4.95	0.264	3.63	0.38	5.21	4.22	4.88	1.21	3.68
CGTCAAAGTTCAACTAAGGTAAGGTAAAGCACGC	7.07	6.11	4.02	3.87	1.73	5.14	5.27	5.34	2.26	4.31
TCTTCTAGATCAGCAGGTTAAGAAAGCTGGCCAA	0.108	0.0628	-0.37	0.225	0.0387	0.759	-0.499	1.53	2.84	2.08
TCTATTAGTTGAAGGTCAACCGACGAGTCCGTTT	3.86	4.66	4.55	3.9	1.95	3.95	1.56	3.57	3.89	3.78
TCGATTAGTTGAAGGGCAACCGACGAGTCCGTTT	0.259	0.194	-0.152	0.106	-0.503	0.295	-0.114	1.19	2.74	1.85
TCAGACAGGTGGAGGTAACTCAGGTACGCAGTCG	0.494	1.77	-0.167	0.998	0.354	0.55	0.357	1.4	3.1	2.3
ACTATTAGTTGAGACGAAGGCAACCGATAGGTTG	-0.426	-0.372	-0.315	-0.554	0.221	-0.644	0.452	-0.4	-0.441	-0.372
CAAACTAGGTCACCTGAAGGTCAAAGTCCGCATG	5.8	5.89	5.41	5.04	1.6	5.79	9.15	7.17	5.48	7.17
AGAATGAGGTTACAAAAGATCAGGGAAACGCTTG	1.59	6.22	-0.11	3.07	0.0675	3.05	2.31	2.26	0.772	1.54
TGAATGAGGTTATAAGATAAGGGAACGTTGCAAA	1.34	1.2	-0.153	0.988	0.119	2.45	1.43	1.62	0.912	1.51
CCTAGTGGGCCATCAGGTCATTGATATCAACGTT	1.47	1.04	0.915	1.63	-0.159	2.74	3.06	3.69	1.05	2.74
CCTAGCAGGCCCGGGTCACTCAAGCATTTCGCTT	1.18	1.11	-0.362	1.25	-0.958	2.17	-0.225	0.755	-0.825	0.0676
CCTGCTAGGTCAATGTTCAGCTAAAGCAGCTCGC	3.04	2.39	-0.0143	1.52	0.516	3	2.51	3.63	0.934	2.93
ACTATTAGTTGACTTAGGGCAAGCGATACGACGC	0.286	0.302	0.111	0.0469	0.509	0.124	0.824	0.206	0.267	0.144
ACTCGGAGGACAAAGGGCAGAGCTACGCCAGTGA	0.0109	0.0817	-0.605	-0.115	-0.71	1.88	3.1	4.39	2.2	4.28
CGTCAAAGTTCAAGGTAACGGAACAGAAAGCAGC	6.15	5.59	2.26	3.12	0.735	4.63	4.57	5.32	2.47	4.21
CGAAGTAGGTCATCCAGGACAGTGAATACATTGA	4.86	3.19	1.2	2.64	0.447	5.16	8.31	7.05	4.99	6.9
CCTTACGGGACACTCCAGGTTATAGCATCGGAGT	0.0463	0.511	0.714	-0.359	-0.449	0.0174	0.619	-0.335	-0.0425	-0.27
TCTGCTAGGTCAGTTGCTCAGCTAACGAGCTGCC	0.259	0.241	-0.836	-0.204	-0.131	0.67	-0.489	1.14	0.796	1.19
ATAGACAGGTGAGTGAAGGTAACTCAGCTGGACG	0.729	0.567	-0.416	-0.043	0.00945	0.437	0.69	0.369	0.155	0.444

From the supplement of paper PMC6555819
